Data on 36 compounds can be found in PubChem BioAssay (NCI).

The structures appear in SMILES notation. This is part of a sample that, as a whole, favours compounds with a hit. Of some 83,000 tested, about 20% had one in any assay.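 Compound tested at a single concentration for 48 hours in 96-well plates; a percent growth value below 10 was scored as active.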 Unmarked numbers belong to inactive results. Active and inactive are the calls of the source.

The first assay relates to EKVX NSCLC. The assay can be described thus: NCI-60 one-dose screen, 48 h (100 = growth as untreated, 0 = no growth, -100 = all killed). The note with it: 10 µM unless noted.
`COc1ccc(/C=C/C(=O)c2cc3c(N)c(C(=O)Nc4cccc5ccccc45)sc3nc2C)cc1`: the growth was 92.4%.
On the same count and under the same terms, in the case of `Nc1ncnc2c1c(-c1cccc(Cl)c1)nn2CC(=O)N1CCOCC1` it was 104%; in that of `CC(=O)O[C@H]1CC2CCC3C(CC[C@@]4(C)C3C[C@H]([N+]3(C)CCCCC3)[C@@H]4OC(C)=O)[C@@]2(C)C[C@@H]1N1CCCCC1` (stereo partly specified), 97.7%.
For `c1ccc(Cn2cc3c(c2)-c2oncc2CC3)cc1`, the growth is 41.4%.

A further assay has as its system SN12C renal. Described as above. The note with it: 10 µM unless noted.
On to `O=C1C(Cl)=C(NCCCCCCNC2=C(Cl)C(=O)c3ccccc3C2=O)C(=O)c2ccccc21`, for which the growth is 83.6%.
Still for that read-out and setting: in the case of `CCCC/C=C/[C@@H]1C[C@H]1CCO` it was 94.3%.
Same read-out and setting: for `C=C(C)[C@@H]1CC[C@]2(CO)CC[C@]3(C)[C@H](CC[C@@H]4[C@@]5(C)CC[C@H](NCO)C(C)(C)[C@@H]5CC[C@]43C)[C@@H]12` the value was -92.4% (active); for `Cc1cccc(/C=C/c2c(C(=O)/C=C/c3ccccc3)c(C)nc3ccccc23)c1`, -44.3% (active).
Still for that read-out and setting: for `Cc1ccc(-c2nc(N3CCCNCC3)c3oc(-c4ccc(C)cc4)nc3n2)cc1` the value was 59.1%; for `Cc1sc2nc(NCCc3c[nH]c4ccc(Cl)cc34)[nH]c(=O)c2c1C`, 51.7%.
Take `COc1ccc(OC)c(Nc2nnc(-c3ccc(O)c(OC)c3)o2)c1`: the growth was 34%.
Same read-out and setting: in the case of `COc1ccccc1NC(=O)N=Nc1c(O)[nH]c2ccccc12` it was 93.5%; in that of `Nc1nc2ccccc2c2c1S(=O)(=O)c1ccc(Cl)cc1C2=O`, 11.4%; in that of `Nc1n[nH]c2cccc(C#Cc3cccc(C(=O)Nc4cc(C(F)(F)F)cc(C(F)(F)F)c4)c3)c12`, 61.1%.
Same read-out and setting: for `CS(=O)(=O)Nc1cc(-c2ccc3ncnc(Nc4ccc5c(cnn5Cc5ccc(F)cc5)c4)c3c2)cnc1Cl` the value was 35.6%; for `Fc1cc2c(cc1Cl)N(c1ncnc3ccc(-c4ccc5n[nH]nc5c4)cc13)CC2`, 64.9%.
Consider `CCN1C(=S)N(c2ccccc2)C2NC(=S)N(/N=C/C=C/c3ccccc3OC)C21` (stereo unspecified), for which the growth was 24.6%.
The same measure, in the same setting: in the case of `O=c1c2cccc3c(N4CCCC4)ccc(c32)c2nc3ccccc3n12` it was 64.8%.
Still for that read-out and setting: in the case of `OB1OCc2cc(/C=C/c3cccc(C(F)(F)F)c3)ccc21` it was 15.2%; in that of `O=C(/C=C/c1ccccc1)Nc1ncc(Cc2ccccc2Cl)s1`, 37.2%.
Regarding `CN(C)CCNC(=O)c1ccc(-c2nc3ccc4[nH]ncc4c3c3c2C2CCC3C2)cc1` (stereo unspecified), the growth was 10.2%.
For `COC12C=C/C(=C(/C(=O)OCc3ccncc3)C(=O)CCCCCCCCC3(OC)C=C/C(=C(/C(=O)OCc4ccncc4)C(=O)CCCCCCCC1)O3)O2`, the growth is -30.6% (active).
For the compound `O=C(/C=C/c1cccc(Cl)c1)c1cccc(OCCCOc2cccc(C(=O)/C=C/c3cccc(Cl)c3)c2)c1`, the growth is 96.4%.
On the same count and under the same terms, for `CCn1c(SCC(=O)N/N=C(\C)c2ccc(Cl)cc2)nc2c1c(=O)n(C)c(=O)n2C` the value was 100%; for `Cc1ccc(C[P+](c2ccccc2)(c2ccccc2)c2ccccc2)cc1`, 4.76% (active); for `Clc1ccc2c(NC3CCC(N4CCOCC4)CC3)ccnc2c1` (stereo unspecified), 90.5%.
On the same count and under the same terms, in the case of `Cc1ccc(C2=Nc3c(N)ncnc3NC(c3cccc(Nc4ccnc5cc(C(F)(F)F)ccc45)c3)C2)cc1` (stereo unspecified) it was 50%; in that of `COc1ccc(-c2noc(C(=O)O)c2-c2cc(OC)c(OC)c(OC)c2)cc1`, 38.4%; in that of `CCOC(=O)c1nn(-c2ccc(S(N)(=O)=O)cc2)c2nc(C)cc(=O)n12`, 96.7%.
The same measure, in the same setting: in the case of `CCSC(SCC)c1ccc(Cl)cc1` it was 99.7%; in that of `CSc1nc2ccccc2cc1/C=C1/C=C(c2ccccc2)NC1=O`, 94.1%; in that of `COC1/C=C/OC2(C)Oc3c(C)c(O)c4c(O)c(c(/C=N/Nc5ccc([N+](=O)[O-])cc5[N+](=O)[O-])c(O)c4c3C2=O)NC(=O)C(C)=C/C=C/C(C)C(O)C(C)C(O)C(C)C(OC(C)=O)C1C` (stereo unspecified), -5.59% (active).
Consider `O=C1C(Cl)=C(Nc2ccc(S(=O)(=O)N3CCOCC3)cc2)C(=O)c2ccccc21`, for which the growth was 78.4%.
On to `c1csc(-c2ccc(CNc3c4ccccc4nc4ccccc34)cc2)c1`, for which the growth is 63.2%.
As to `Nc1ncc(-c2ccc3ncnc(Nc4cccc(Cl)c4)c3c2)cn1`, the growth is 45.9%.
The same measure, in the same setting: for `CCOC(=O)C#Cc1c(C(=O)OCC)nnn1Cc1ccc([N+](=O)[O-])cc1` the value was 58.6%.
